Several values for one entry are separate records, joined by “and”; a condition that tells them apart may be missing. Equal values may be shown once.
molecular target: Solute carrier family 2, facilitated glucose transporter member 1 (Homo sapiens) (UniProt P11166); test: ST_JUDE_LEISH: Cytotoxicity at 2uM final concentration against transgenic Leishmania Mexicana promastigotes LmGLUT1 that are glucose transport deficient and complemented with the human glucose transporter GLUT1. Activity is measured by DNA content using SYBR green in vitro; type: functional
Sequence (P11166 whole entry): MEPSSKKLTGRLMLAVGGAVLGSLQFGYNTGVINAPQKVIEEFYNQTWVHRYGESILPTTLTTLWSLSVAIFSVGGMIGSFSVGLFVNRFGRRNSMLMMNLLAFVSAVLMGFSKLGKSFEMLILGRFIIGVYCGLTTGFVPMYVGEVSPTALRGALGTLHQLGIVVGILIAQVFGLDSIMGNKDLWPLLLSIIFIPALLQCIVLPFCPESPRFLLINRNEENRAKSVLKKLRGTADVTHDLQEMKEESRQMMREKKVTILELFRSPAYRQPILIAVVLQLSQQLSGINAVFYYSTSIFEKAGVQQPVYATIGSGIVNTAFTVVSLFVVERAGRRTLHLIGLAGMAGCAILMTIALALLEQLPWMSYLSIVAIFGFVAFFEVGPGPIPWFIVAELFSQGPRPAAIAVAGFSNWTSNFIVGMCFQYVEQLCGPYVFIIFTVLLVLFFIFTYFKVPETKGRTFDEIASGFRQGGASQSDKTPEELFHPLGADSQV

| Structure (SMILES) | inhibition |
| --- | --- |
| O=S(=O)(NCCN1CCCC1)c1ccc(-c2ccc(CNCc3ccsc3)cc2)cc1 | 13.4% |
| CCN1CCc2nc3ccccc3c(C(=O)Nc3ccc(C#N)cc3)c2C1 | -0.12% |
| O=C(Nc1cccc(CN2CCN(C(=O)c3ccccc3)CC2)c1)c1cccs1 | 4.55% |
| CN(C)CCOc1ccc2c(=O)cc(CCc3cccc(F)c3F)n(CC(=O)N(C)Cc3ccc(-c4ccc(C(F)(F)F)cc4)cc3)c2c1 | -1.05% |
| CCNc1cc(C(=O)N[C@@H](Cc2ccccc2)[C@H](O)CNC2(Cc3cccc(Cl)c3)CCC2)cc(N2CCCCS2(=O)=O)c1 | -0.69% |
| COc1ccccc1CNc1ccnc(NCCc2cccc(C(F)(F)F)c2)n1 | 7.85% |
| FC(F)(F)c1ccc2[nH]c(-c3ccc(-c4ccc(CNCCc5ccncc5)cc4)cc3)nc2c1 | 1.37% |
| CC(C)C[C@@H](/C=N/NC(N)=O)NC(=O)[C@H](CC(C)C)NC(=O)[C@H](CC(C)C)NC(=O)OCc1ccccc1 | 5.02% |
| NC1CCN(CCc2ccc(NS(=O)(=O)c3ccc(-c4ccccc4)cc3)cc2)CC1 | 0.64% |
| Cc1ccc(Cl)cc1NC(=O)c1c(-c2ccccc2Cl)noc1C | -0.47% |
| O=C(Nc1ccccc1)c1nn(CCCN2CCC(N3CCCC3)CC2)cc1-c1ccc(Cl)c(Cl)c1 | 2.06% |
| c1ccc2[nH]c(-c3ccc(-c4ccc(CNCCc5ccncc5)cc4)s3)nc2c1 | 8.39% |
| CN(C)C(=O)c1ccc(CN(Cc2ccc3c(c2)OCCO3)Cc2ccc3c(c2)OCO3)cc1 | 3.62% |
| COc1cc(NC(=O)N2CCc3cc(OC)c(OCCN4CCCCC4)cc32)cc(C(F)(F)F)c1 | 12.9% |
| Cc1cccc(CNc2ncc(C)c(NCCC(=O)Nc3ccccc3)n2)c1 | 15.3% |
| CCc1ccc(-c2nc3cc(NC(=O)c4ccc([N+](=O)[O-])o4)ccc3o2)cc1 | 1.01% |
| N#Cc1ccc(N(CCOC(=O)c2ccccc2)Cc2ccccc2C(F)(F)F)cc1C(F)(F)F | 1.67% |
| CC1(C)N=C(NC(=O)c2ccc([N+](=O)[O-])cc2)N=C(N)N1OCc1ccc2ccccc2c1 | 3.85% |
| Cc1cccc2nc(-c3cccc(-c4cccc(CN5CCN(c6ccncc6)CC5)c4)c3)[nH]c12 | 1.34% |
| O=S(=O)(NCCN1CCCC1)c1ccc(-c2cccc(CNCc3ccc(F)cc3)c2)cc1F | 3.24% |

| Structure (SMILES) | inhibition |
| --- | --- |
| CC(C)CCN1CCC(Oc2ccc(NC(=O)c3ccccc3)cc2Cl)CC1 | 1.25% |
| CCOC(=O)c1nc(-c2cccnc2)[nH]c1NC(=S)NCc1ccccc1 | 1.58% |
| O=C(c1ccc(OCCn2ccnc2)cc1)N1CCC(c2ccc(Br)cc2)C1 (stereo not given) | 0.09% |
| O=S(=O)(c1ccc(OC(F)(F)F)cc1)C1CC2CCC(C1)N2S(=O)(=O)c1ccc(Cl)c(C(F)(F)F)c1 (stereo not given) | 11.6% |
| N#Cc1ccc2c(c1)CN(CC[C@H]1CC[C@H](NC(=O)/C=C/c3c[nH]c4ccccc34)CC1)CC2 | 7.48% and 1.99% |
| CS(=O)(=O)c1ccc(CCNCc2ccc(-c3ccc(CN(C(=O)c4ccco4)C4CCN(Cc5ccccc5)CC4)cc3)nc2)cc1 | 1.33% |
| C[C@H](NC(=O)c1c(OC2CN(C(c3ccccc3)c3ccccc3)C2)c(-c2ccccc2)nc2ccccc12)C1CCCCC1 | 2.01% |
| CCCN(CCC)CCCNc1ccc(C(=O)Nc2ccc(OCC)cc2)cc1[N+](=O)[O-] | 32.8% |
| NCC(NC(=O)c1ccc(-c2c[nH]c3ncccc23)s1)c1ccccc1 (stereo not given) | 51.9% |
| FC(F)(F)c1ccc2[nH]c(-c3ccc(-c4cccc(CNCCc5cccnc5)c4)s3)nc2c1 | 3.04% |
| CCC(C)CN1CCCN(c2ccc(NC(=O)c3cccs3)cc2)CC1 (stereo not given) | 1.62% |
| FC(F)(F)c1cccc(CNC2CCN(CC3CCCCC3)CC2)c1 | 5.19% |
| CCCCCN1CCCN(Cc2cccc(NC(=O)c3ccc(Cl)c(Cl)c3)c2)CC1 | -3.68% |
| CCOc1ccc(NC(C)=O)c(O)c1 | 5.79% |
| CC(C)Cc1nc(N)nc(N)c1-c1ccc(Cl)cc1 | 6.51% |
| COc1ccc(N2CCN(CCCCNC(=O)c3ccc(NC(=O)c4ccc(OC(F)(F)F)cc4)cc3)CC2)c(OC)c1 | 5.81% |
| Cc1cccc2nc(-c3ccc(-c4cccc(NC(=O)Nc5ccsc5)c4)s3)[nH]c12 | 0.98% |
| Cc1ccc(CN2CCCN(Cc3cccc(NC(=O)c4ccc(Cl)c(Cl)c4)c3)CC2)cc1 | -1.13% |
| Cc1cc(N2CCOCC2)nc2ccc(NC(=O)c3ccc(Cl)c([N+](=O)[O-])c3)cc12 | 5.45% |
| CCN(CC)CCCNc1nccc(N2CCc3ncnc(Nc4ccc(OCc5cccc(F)c5)c(Cl)c4)c3C2)n1 | 7.17% |

— ChEMBL document CHEMBL3433997, “St. Jude Leishmania screening dataset” (2016)
